Source: PubChem (National Center for Advancing Translational Sciences (NCATS))
Compounds with a hit are over-represented: about 6% of the library has one in this group of screens.
Tau fluor counter: counter-screen for tau fibril formation inhibitors; actives 0.93% (n = 280,000); tau K18 P301L Alexa594 fluorescence, heparin fibrillization; Potency, µM (doses to about 57.7 µM), inactives show top-dose activity change, negative = decrease; note: potency is the fitted concentration of half-maximal effect; % is set by controls: 0 for no effect and ±100 for the full control effect; nearly all actives have a fitted effect of over 55% in size
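Human tau K18 P301L (15 uM unlabeled, 0.24 uM Alexa 594-labeled) in 100 mM sodium acetate pH 7 with 20 uM heparin, 6 hr at 37 C. ThT 30 uM added, 1 hr ambient; Alexa 594 FP and total fluorescence read at 555/632 nm.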
Tau ThT inhib: tau fibrillization inhibition (ThT binding) | AID 1460 | actives 2.1% (n = 270,000) | Potency, µM (titrated, usually from 57.4 µM), inactives show at the highest dose activity, negative = inhibition, actives largely listed as inhibitors | recombinant tau K18 P301L (four-repeat tau fragment), heparin-induced fibrillization, ThT fluorescence; note: potency is the fitted concentration of half-maximal effect; % is set by controls: 0 for no effect and ±100 for the full control effect; nearly all actives have a fitted effect of over 55% in size
Target sequence (P10636 561-689 P618L limits assumed): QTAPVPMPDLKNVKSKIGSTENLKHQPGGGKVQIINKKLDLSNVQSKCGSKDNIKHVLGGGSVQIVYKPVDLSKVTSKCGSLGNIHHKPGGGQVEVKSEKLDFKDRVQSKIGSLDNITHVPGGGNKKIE
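Recombinant human tau K18 fragment […] carrying P301L, 15 uM unlabeled plus 0.24 uM Alexa 594-labeled, was fibrillized with 20 uM heparin in 100 mM sodium acetate pH 7 for 6 hr at 37 C; 30 uM ThT fluorescence read after 1 hr.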
Tau FP inhib: tau fibrillization inhibition (FP) | K18 P301L tau heparin fibrillization, Alexa594 FP, 6 h | Potency, µM (series often up to 57.7 µM), inactives show at the top dose activity, negative = inhibition, actives largely listed as inhibitors | actives 0.39% (n = 280,000); note: potency is the fitted concentration of half-maximal effect; % is set by controls: 0 for no effect and ±100 for the full control effect; nearly all actives have a fitted effect of over 55% in size
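K18 P301L tau (15 uM unlabeled/0.24 uM Alexa 594-labeled, final) + compound + heparin 20 uM final; 100 mM NaOAc pH 7; 6 hr 37 C; ThT 30 uM final added, 1 hr RT; FP ex 555/em 632 nm.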
Sfp PPTase inh: blocks B. subtilis Sfp PPTase activity | Biochemical Sfp PPTase activity, qHTS | Potency, µM, for inactives: largest response in the series, negative = inhibition, hits mostly inhibitors | actives 3.5% (n = 310,000);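 note: the enzyme is Sfp with the accession as filed and its product quenches rhodamine fluorescence; potency is the fitted concentration of half-maximal effect; 0% = enzyme reaction without inhibitor and -100% = no enzyme wells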
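Sfp 15 nM + cpd, 15 min RT; start w/ rhodamine-CoA 5 uM, BHQ-2-YbbR 12.5 uM (final); 50 mM Hepes pH 7.6, 10 mM MgCl2, 0.01% NP-40, 0.01% BSA; read 525/598 nm at 0 and 30 min.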
VDR inhibitor: vitamin D3 receptor (human) inhibition | P11473 | VDR-SRC2-3 peptide fluorescence polarization, 2 h | Potency, µM, inactives show max response, negative = inhibition, hits mostly inhibitors | actives 0.93% (n = 400,000); note: potency is the fitted concentration of half-maximal effect; % is set by controls: 0 for no effect and ±100 for the full control effect
Target sequence (P11473 whole entry, looked up): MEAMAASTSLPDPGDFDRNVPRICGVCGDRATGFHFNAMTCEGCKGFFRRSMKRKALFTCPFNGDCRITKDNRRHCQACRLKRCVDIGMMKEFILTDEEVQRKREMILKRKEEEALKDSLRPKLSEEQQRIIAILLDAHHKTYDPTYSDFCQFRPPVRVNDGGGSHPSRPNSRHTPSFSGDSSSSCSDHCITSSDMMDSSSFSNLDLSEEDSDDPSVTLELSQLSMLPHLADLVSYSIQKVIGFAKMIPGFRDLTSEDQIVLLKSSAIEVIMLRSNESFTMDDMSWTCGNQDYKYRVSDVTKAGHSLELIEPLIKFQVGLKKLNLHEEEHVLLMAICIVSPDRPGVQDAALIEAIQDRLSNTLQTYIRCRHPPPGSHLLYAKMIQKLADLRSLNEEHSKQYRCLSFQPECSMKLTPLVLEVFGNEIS
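The screen uses fluorescence polarization to detect compounds that interfere with recruitment of the SRC2-3 coactivator peptide to VDR; plates are read after 2 h at room temperature.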
PLK1 PBD block: inhibitors of human PLK1 polo-box domain binding; Plk1 PBD binding of FITC phosphopeptide, fluorescence polarization; Potency, µM, for inactives: max response, negative = inhibition, most hits filed as inhibitors; actives 2.8% (n = 360,000); AID 720504; note: potency is the fitted concentration of half-maximal effect; series mostly up to about 57 µM; % is set by controls: 0 for no effect and ±100 for the full control effect; nearly all actives have a fitted effect of over 65% in size
USP1-UAF1 confirm: validation of human USP1/UAF1 inhibitors; actives 50% (n = 50); shares compounds with VDR inhibitor; Ub-Rhodamine cleavage, fluorescence kinetic read; Potency, µM (highest dose often 114 µM), for inactives: at the top dose activity change, negative = inhibition, hits mostly inhibitors
VDR confirm: confirmation of human vitamin D receptor inhibitors | actives 89% (n = 840) | Potency, µM, most hits filed as inhibitors | VDR-coactivator inhibition assay, qHTS confirmation | shares compounds with VDR inhibitor; note: potency is the fitted concentration of half-maximal effect
VDR FP fluor: confirmation of human VDR-coactivator binding inhibitors, fluorescein label; shares compounds with VDR inhibitor; VDR-coactivator binding, fluorescein fluorescence polarization; Potency, µM (top dose mostly 57.1 µM), inactives show at the highest dose activity change, negative = inhibition, usual class: inhibitors; actives 48% (n = 840); note: potency is the fitted concentration of half-maximal effect
VDR bla reporter: confirmation of human vitamin D receptor inhibitors in reporter cells. Potency, µM (highest dose often 46.1 µM), without a hit: at the highest dose activity change, negative = inhibition, most hits filed as inhibitors. actives 23% (n = 840). AID 602202. shares compounds with VDR inhibitor. VDR beta-lactamase reporter cells, FRET ratio; cells co-treated with VDR agonist LG190178; note: potency is the fitted concentration of half-maximal effect; % is set by controls: 0 for no effect and ±100 for the full control effect
VDR viability: cell toxicity, VDR inhibitor hit counter-screen; actives 18% (n = 840); cytotoxicity counter-screen, cell viability, qHTS; shares compounds with VDR inhibitor; AID 602204; Potency, µM (titrated, usually from 48.3 µM), without a hit: at the top dose activity change, negative = cytotoxicity, usual class: cytotoxic;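 note: potency is the fitted concentration of half-maximal effect; plate controls were DMSO for no effect and high-concentration cycloheximide for full effect; nearly all actives have a fitted effect of over 75% in size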
* = called active by the depositor; ? = inconclusive; . = not tested or not shown; ! = not confirmed by another sample. Calls come from the whole dose curve; as a rule, active = well fitted curve in the direction sought with a large enough effect; inconclusive = small, poorly fitted or top-dose-only effect, or another doubt; inactive = no such curve, though single readings can be large; an effect the other way counts as inactive or inconclusive.

SMILES	Tau fluor counter	Tau ThT inhib	Tau FP inhib	Sfp PPTase inh	VDR inhibitor	PLK1 PBD block	VDR confirm	VDR FP fluor	VDR bla reporter	VDR viability	others
Cc1c(Cl)cccc1NC(=O)C1CCCN(c2nnc(-n3c(C)ccc3C)s2)C1 (stereo not given)	-25%	?	-19%	.	?	.	.	.	.	.
CCCCC1C(=O)N(c2ccccc2)N(c2ccc(O)cc2)C1=O (stereo not given)	-25%	16µM*	?	-22%	11µM*!	24µM*	?	14µM*	6.5µM*	21µM*
Cc1cc(S(=O)(=O)c2ccc([N+](=O)[O-])cn2)ccc1Br	.	.	.	.	?	?	2.2*	2.5µM*	7.3µM*	?
O=c1cc(N2CCCCC2)c(-c2ccccc2)nn1Cc1ccc(Cl)cc1	-2%	?	8%	?	5%	-3%	.	.	.	.
O=C1ON=C(c2ccccc2)/C1=C/c1ccccc1	.	.	.	45µM*	45µM*	5.3µM*	19*	6.3µM*	27%	-15%
N#C/C(=C1\C(=O)Nc2c(Cl)cc(Cl)cc21)c1nnc2n1CCCCC2	-25%	16µM*	?	?	28µM*	?	6.7*	25µM*	35%	18%
CC(C)(Sc1ccc(CCN(CCCCC2CCCCC2)C(=O)NC2CCCCC2)cc1)C(=O)O	-12%	?	-1%	26%	40µM*	21µM*	.	.	.	.	USP1-UAF1 confirm=33µM*
Cc1cccc(NC(=O)CN2C(=O)CCc3ccccc32)c1C	?	-11%	?	.	4%	.	.	.	.	.
COc1ccc(/C=C2\CCCC(C(=O)C(F)(F)F)=C2O)cc1	-17%	?	-10%	-12%	-19%	?	.	.	.	.
COC(=O)c1ccc(Cn2cc(/C=C\[N+](=O)[O-])c3ccccc32)o1	.	.	.	56µM*	25µM*	?	21*	?	?	?
CCCCOc1ccc(C(=O)Nc2ccc3c(c2)CCCN3S(=O)(=O)c2ccc(C)cc2)cc1	-17%	4%	-9%	.	-1%	.	.	.	.	.
CC1(C)C(=O)NC2=C1C(=O)C(=O)c1ccccc12	-28%	18µM*	?	50µM*!	45µM*	.	.	.	.	.	USP1-UAF1 confirm=0.83µM*
O=C(Nc1nc(N2C(=O)c3ccccc3C2=O)n(-c2ccccc2)n1)c1ccc(F)cc1	-5%	-4%	7%	?	5%	-7%	.	.	.	.
COCCn1c(C)cc(O)c(C(c2ccc(F)cc2)N2CCN(c3ccccc3)CC2)c1=O (stereo not given)	5%	?	-2%	.	4%	.	.	.	.	.
Cc1ccc(N(CC(O)CN2CCOCC2)S(=O)(=O)c2ccc([N+](=O)[O-])cc2)cc1 (stereo not given)	.	.	.	15%	-5%	-18%	.	.	.	.
O=C(NCc1ccccc1)c1nc(S(=O)(=O)Cc2ccc(F)cc2)ncc1Cl	10%	14%	1%	.	32µM*	.	3.2*	7.9µM*	21µM*	19µM*
O=C(CNC(=O)c1ccccc1F)NCc1ccncc1	.	.	.	.	6%	2%	.	.	.	.
